# Source: PubChem BioAssay AID1159580 (chemical genetic matrix, 2015)
# Several values for one entry are separate records, joined by “and”; a condition that tells them apart may be missing. Identical values can stand only once. Hit rate of the full screen: of about 5,500 compounds, about 2,000 (36%) were called active. About 18% were inconclusive and are not listed. Rule as the data show it: active = normalized growth mostly below about 0.91 (no sharp cut-off); inconclusive = no clear call, values can overlap the other calls; inactive = mostly above about 0.92. The list shows a part of the results.
# Experiment: chemical genetic growth profiling, strain panel (AID 1159580);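 also: tested at 20 µM; growth read once vehicle control cultures reached saturation at 30 °C; 1 = growth at the plate median or of vehicle wells; lower values mean less growth of the strain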
# Conditions: S. cerevisiae deletion strains, growth OD
compound,measurement,setting,value
CC(C)c1nc(N(C)S(C)(=O)=O)nc(-c2ccc(F)cc2)c1/C=C/[C@@H](O)C[C@@H](O)CC(=O)O,normalized growth,"locus YAL013W, strain DEP1, stronger effect = lower value",0.988 (inactive)
same,normalized growth,"locus YAL021C, strain ccr4, stronger effect = lower value",0.839 (active)
same,normalized growth,"locus YAL026C, strain drs2, stronger effect = lower value",0.98 (inactive)
same,normalized growth,"locus YAL030W, strain snc1, stronger effect = lower value",0.998 (inactive)
same,normalized growth,"locus YBL061C, strain skt5, stronger effect = lower value",1.02 (inactive)
same,normalized growth,"locus YBR009C, strain hhf1, stronger effect = lower value",0.998 (inactive)
same,normalized growth,"locus YBR021W, strain FUR4, stronger effect = lower value",0.96 (inactive)
same,normalized growth,"locus YBR023C, strain chs3, stronger effect = lower value",1.02 (inactive)
same,normalized growth,"locus YBR171W, strain sec66, stronger effect = lower value",1.01 (inactive)
same,normalized growth,"locus YBR229C, strain ROT2, stronger effect = lower value",1.01 (inactive)
same,normalized growth,"locus YBR231C, strain swc5, stronger effect = lower value",0.922 (inactive)
same,normalized growth,"locus YBR279W, strain paf1, stronger effect = lower value",0.99 (inactive)
same,normalized growth,"locus YCL011C, strain gbp2, stronger effect = lower value",1.01 (inactive)
same,normalized growth,"locus YCL016C, strain dcc1, stronger effect = lower value",0.998 (inactive)
same,normalized growth,"locus YCL029C, strain bik1, stronger effect = lower value",1.01 (inactive)
same,normalized growth,"locus YCL069W, strain vba3, stronger effect = lower value",1.02 (inactive)
same,normalized growth,"locus YCR088W, strain abp1, stronger effect = lower value",1.03 (inactive)
same,normalized growth,"locus YDL005C, strain med2, stronger effect = lower value",1.02 (inactive)
same,normalized growth,"locus YDL035C, strain GPR1, stronger effect = lower value",1 (inactive)
same,normalized growth,"locus YDL040C, strain nat1, stronger effect = lower value",1.01 (inactive)
same,normalized growth,"locus YDL074C, strain BRE1, stronger effect = lower value",0.995 (inactive)
same,normalized growth,"locus YDL101C, strain DUN1, stronger effect = lower value",0.996 (inactive)
same,normalized growth,"locus YDL134C, strain PPH21, stronger effect = lower value",0.995 (inactive)
same,normalized growth,"locus YDL185W, strain tfp1, stronger effect = lower value",0.928 (inactive)
same,normalized growth,"locus YDL192W, strain arf1, stronger effect = lower value",1 (inactive)
same,normalized growth,"locus YDR001C, strain nth1, stronger effect = lower value",1.03 (inactive)
same,normalized growth,"locus YDR069C, strain doa4, stronger effect = lower value",0.971 (inactive)
same,normalized growth,"locus YDR101C, strain arx1, stronger effect = lower value",0.999 (inactive)
same,normalized growth,"locus YDR137W, strain rgp1, stronger effect = lower value",1.34 [resistant] (active)
same,normalized growth,"locus YDR150W, strain NUM1, stronger effect = lower value",1.01 (inactive)
same,normalized growth,"locus YDR159W, strain sac3, stronger effect = lower value",0.998 (inactive)
same,normalized growth,"locus YDR162C, strain NBP2, stronger effect = lower value",0.961 (inactive)
same,normalized growth,"locus YDR195W, strain ref2",1.09 (inactive)
same,normalized growth,"locus YDR297W, strain sur2, stronger effect = lower value",0.977 (inactive)
same,normalized growth,"locus YDR318W, strain mcm21, stronger effect = lower value",1.01 (inactive)
same,normalized growth,"locus YDR334W, strain swr1, stronger effect = lower value",0.982 (inactive)
same,normalized growth,"locus YDR335W, strain msn5, stronger effect = lower value",1.02 (inactive)
same,normalized growth,"locus YDR388W, stronger effect = lower value",1.01 (inactive)
same,normalized growth,"locus YDR392W, strain spt3, stronger effect = lower value",1.02 (inactive)
same,normalized growth,"locus YDR502C, strain sam2, stronger effect = lower value",1 (inactive)
same,normalized growth,"locus YEL003W, strain gim4, stronger effect = lower value",1.02 (inactive)
same,normalized growth,"locus YEL037C, strain rad23, stronger effect = lower value",1.01 (inactive)
same,normalized growth,"locus YEL061C, strain CIN8 (second series), stronger effect = lower value",1.02 (inactive)
same,normalized growth,"locus YEL061C, strain CIN8, stronger effect = lower value",0.998 (inactive)
same,normalized growth,"locus YER015W, strain faa2, stronger effect = lower value",0.99 (inactive)
same,normalized growth,"locus YER016W, strain bim1, stronger effect = lower value",1.01 (inactive)
same,normalized growth,"locus YER110C, stronger effect = lower value",0.999 (inactive)
same,normalized growth,"locus YER111C, strain swi4, stronger effect = lower value",1.02 (inactive)
same,normalized growth,"locus YER155C, strain BEM2 (second series), stronger effect = lower value",1.02 (inactive)
same,normalized growth,"locus YER155C, strain BEM2, stronger effect = lower value",0.99 (inactive)
same,normalized growth,"locus YER167W, strain BCK2, stronger effect = lower value",1 (inactive)
same,normalized growth,"locus YFR010W, strain ubp6, stronger effect = lower value",0.995 (inactive)
same,normalized growth,"locus YGL078C, strain dbp3, stronger effect = lower value",0.997 (inactive)
same,normalized growth,"locus YGL086W, strain mad1, stronger effect = lower value",1.01 (inactive)
same,normalized growth,"locus YGL167C, strain pmr1, stronger effect = lower value",1.01 (inactive)
same,normalized growth,"locus YGL173C, strain kem1, stronger effect = lower value",1 (inactive)
same,normalized growth,"locus YGL227W, strain vid30, stronger effect = lower value",1.02 (inactive)
same,normalized growth,"locus YGL240W, strain doc1, stronger effect = lower value",1.03 (inactive)
same,normalized growth,"locus YGL248W, strain PDE1, stronger effect = lower value",0.993 (inactive)
same,normalized growth,"locus YGL253W, strain hxk2, stronger effect = lower value",1.01 (inactive)
same,normalized growth,"locus YGR078C, strain PAC10, stronger effect = lower value",1.01 (inactive)
same,normalized growth,"locus YGR135W, strain pre9, stronger effect = lower value",0.987 (inactive)
same,normalized growth,"locus YGR229C, strain SMI1, stronger effect = lower value",1.01 (inactive)
same,normalized growth,"locus YGR252W, strain gcn5, stronger effect = lower value",1.04 (inactive)
same,normalized growth,"locus YHR013C, strain ard1, stronger effect = lower value",0.972 (inactive)
same,normalized growth,"locus YHR027C, strain rpn1, stronger effect = lower value",1.01 (inactive)
same,normalized growth,"locus YHR030C, strain SLT2, stronger effect = lower value",1 (inactive) and 0.0994 (active)
same,normalized growth,"locus YHR079C, strain IRE1 (second series), stronger effect = lower value",1 (inactive)
same,normalized growth,"locus YHR079C, strain IRE1, stronger effect = lower value",0.127 (active)
same,normalized growth,"locus YHR094C, strain hxt1, stronger effect = lower value",1.01 (inactive)
same,normalized growth,"locus YHR129C, strain ARP1, stronger effect = lower value",0.99 (inactive)
same,normalized growth,"locus YHR142W, strain chs7, stronger effect = lower value",1.02 (inactive)
same,normalized growth,"locus YHR200W, strain rpn10, stronger effect = lower value",1 (inactive)
same,normalized growth,"locus YIL066C, strain RNR3, stronger effect = lower value",1.02 (inactive)
same,normalized growth,"locus YIL073C, strain SPO22, stronger effect = lower value",1 (inactive)
same,normalized growth,"locus YIL125W, strain kgd1, stronger effect = lower value",1.02 (inactive)
same,normalized growth,"locus YIR030C, strain dcg1, stronger effect = lower value",1.01 (inactive)
same,normalized growth,"locus YJL092W, strain hpr5, stronger effect = lower value",1.03 (inactive)
same,normalized growth,"locus YJL095W, strain BCK1 (second series), stronger effect = lower value",0.986 (inactive)
same,normalized growth,"locus YJL095W, strain BCK1, stronger effect = lower value",0.996 (inactive) and 0.12 (active)
same,normalized growth,"locus YJL115W, strain asf1, stronger effect = lower value",1 (inactive)
same,normalized growth,"locus YJL129C, strain trk1, stronger effect = lower value",1.08 (inactive)
same,normalized growth,"locus YJL134W, strain LCB3, stronger effect = lower value",1 (inactive)
same,normalized growth,"locus YJL154C, strain vps35, stronger effect = lower value",1.01 (inactive)
same,normalized growth,"locus YJL164C, strain tpk1, stronger effect = lower value",1 (inactive)
same,normalized growth,"locus YJL166W, strain qcr8, stronger effect = lower value",0.994 (inactive)
same,normalized growth,"locus YJL168C, strain set2, stronger effect = lower value",1.01 (inactive)
same,normalized growth,"locus YJL187C, strain SWE1 (second series), stronger effect = lower value",1 (inactive)
same,normalized growth,"locus YJL187C, strain SWE1, stronger effect = lower value",0.998 (inactive)
same,normalized growth,"locus YJR043C, strain POL32, stronger effect = lower value",0.997 (inactive)
same,normalized growth,"locus YJR066W, strain TOR1, stronger effect = lower value",0.00783 (active)
